Experimental data reported in PubChem BioAssay AID1159580 (chemical genetic matrix, 2015).
Where “and” joins values, the source holds several entries; their conditions need not be identical. Identical values can stand only once. Hit rate of the full screen: of about 5,500 compounds, about 2,000 (36%) were called active. Another 18% or so got no clear call; they are omitted. Cut-off read from the data, not from the text of the source: active = normalized growth mostly below about 0.91 (no sharp cut-off); inconclusive = no clear call, values can overlap the other calls; inactive = mostly above about 0.92. The list shows a part of the results.

Assay: chemical genetic growth profiling, strain panel (AID 1159580);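 note: tested at 20 µM; growth read once vehicle control cultures reached saturation at 30 °C; 1 = growth at the plate median or of vehicle wells; lower values mean less growth of the strain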
Details: S. cerevisiae deletion strains, growth OD

Measured: normalized growth

CC1(C)C(=O)[C@@H]2C[C@@]3(O)C4=CC(=O)O[C@@H](c5ccoc5)[C@]4(C)CCC3[C@@](C)(C2=O)[C@H]1CC(=O)O (stereo partly specified)
inactive: locus YAL021C, strain ccr4, stronger effect = lower value 0.988 | locus YAL026C, strain drs2, stronger effect = lower value 1.02 | locus YAL030W, strain snc1, stronger effect = lower value 0.997 | locus YBL061C, strain skt5, stronger effect = lower value 1.01 | locus YBR009C, strain hhf1, stronger effect = lower value 1 | locus YBR021W, strain FUR4, stronger effect = lower value 1 | locus YBR023C, strain chs3, stronger effect = lower value 1.01 | locus YBR171W, strain sec66, stronger effect = lower value 1.01 | locus YBR229C, strain ROT2, stronger effect = lower value 1.01 | locus YBR231C, strain swc5, stronger effect = lower value 1.01 | locus YBR279W, strain paf1, stronger effect = lower value 1.01 | locus YCL011C, strain gbp2, stronger effect = lower value 1.02 | locus YCL016C, strain dcc1, stronger effect = lower value 1.01 | locus YCL029C, strain bik1, stronger effect = lower value 0.995 | locus YCL061C, strain MRC1, stronger effect = lower value 1 | locus YCL069W, strain vba3, stronger effect = lower value 1.01 | locus YCR088W, strain abp1, stronger effect = lower value 1 | locus YDL005C, strain med2, stronger effect = lower value 0.996 | locus YDL035C, strain GPR1, stronger effect = lower value 1.03 | locus YDL040C, strain nat1, stronger effect = lower value 0.991 | locus YDL074C, strain BRE1, stronger effect = lower value 1.02 | locus YDL101C, strain DUN1, stronger effect = lower value 1.01 | locus YDL185W, strain tfp1, stronger effect = lower value 0.995 | locus YDL192W, strain arf1, stronger effect = lower value 1 | locus YDR001C, strain nth1, stronger effect = lower value 1.01 | locus YDR069C, strain doa4, stronger effect = lower value 1.02 | locus YDR101C, strain arx1, stronger effect = lower value 0.993 | locus YDR137W, strain rgp1, stronger effect = lower value 1.04 | locus YDR150W, strain NUM1, stronger effect = lower value 1.01 | locus YDR159W, strain sac3, stronger effect = lower value 1.01 | locus YDR162C, strain NBP2, stronger effect = lower value 1.03 | locus YDR195W, strain ref2 0.972 | locus YDR297W, strain sur2, stronger effect = lower value 1.01 | locus YDR318W, strain mcm21, stronger effect = lower value 0.996 | locus YDR334W, strain swr1, stronger effect = lower value 1.01 | locus YDR335W, strain msn5, stronger effect = lower value 1.01 | locus YDR388W, stronger effect = lower value 0.967 | locus YDR392W, strain spt3, stronger effect = lower value 1.01 | locus YDR502C, strain sam2, stronger effect = lower value 0.991 | locus YEL003W, strain gim4, stronger effect = lower value 1.03 | locus YEL037C, strain rad23, stronger effect = lower value 1.01 | locus YEL061C, strain CIN8 (second series), stronger effect = lower value 1.02 | locus YEL061C, strain CIN8, stronger effect = lower value 1 | locus YER015W, strain faa2, stronger effect = lower value 1 | locus YER016W, strain bim1, stronger effect = lower value 1 | locus YER110C, stronger effect = lower value 0.984 | locus YER111C, strain swi4, stronger effect = lower value 1.01 | locus YER155C, strain BEM2 (second series), stronger effect = lower value 1.02 | locus YER155C, strain BEM2, stronger effect = lower value 1 | locus YER167W, strain BCK2, stronger effect = lower value 1 | locus YFR010W, strain ubp6, stronger effect = lower value 1.01 | locus YGL078C, strain dbp3, stronger effect = lower value 0.996 | locus YGL086W, strain mad1, stronger effect = lower value 1.01 | locus YGL167C, strain pmr1, stronger effect = lower value 1 | locus YGL173C, strain kem1, stronger effect = lower value 1.01 | locus YGL227W, strain vid30, stronger effect = lower value 0.998 | locus YGL240W, strain doc1, stronger effect = lower value 1.01 | locus YGL248W, strain PDE1, stronger effect = lower value 1 | locus YGL253W, strain hxk2, stronger effect = lower value 1.01 | locus YGR135W, strain pre9, stronger effect = lower value 0.997 | locus YGR252W, strain gcn5, stronger effect = lower value 1 | locus YHR013C, strain ard1, stronger effect = lower value 1.02 | locus YHR027C, strain rpn1, stronger effect = lower value 0.993 | locus YHR030C, strain SLT2, stronger effect = lower value 0.98 | locus YHR079C, strain IRE1 (second series), stronger effect = lower value 0.996 | locus YHR079C, strain IRE1, stronger effect = lower value 0.956 | locus YHR094C, strain hxt1, stronger effect = lower value 0.981 | locus YHR129C, strain ARP1, stronger effect = lower value 1 | locus YHR142W, strain chs7, stronger effect = lower value 1.02 | locus YHR200W, strain rpn10, stronger effect = lower value 0.988 | locus YIL066C, strain RNR3, stronger effect = lower value 1 | locus YIL073C, strain SPO22, stronger effect = lower value 1.05 | locus YIL125W, strain kgd1, stronger effect = lower value 0.994 | locus YIR030C, strain dcg1, stronger effect = lower value 0.993 | locus YJL092W, strain hpr5, stronger effect = lower value 1.01 | locus YJL095W, strain BCK1 (second series), stronger effect = lower value 1 | locus YJL095W, strain BCK1, stronger effect = lower value 1.02 and 0.973 | locus YJL115W, strain asf1, stronger effect = lower value 1.02 | locus YJL129C, strain trk1, stronger effect = lower value 0.998 | locus YJL134W, strain LCB3, stronger effect = lower value 1 | locus YJL154C, strain vps35, stronger effect = lower value 1 | locus YJL164C, strain tpk1, stronger effect = lower value 1.01 | locus YJL166W, strain qcr8, stronger effect = lower value 1.02 | locus YJL168C, strain set2, stronger effect = lower value 0.994 | locus YJL187C, strain SWE1 (second series), stronger effect = lower value 1.01 | locus YJL187C, strain SWE1, stronger effect = lower value 1.03
